From the supplement of paper PMC8728848
This is one part of a sample in which the strongest signals are shown more often than they occur.

Assays:
Test in all cases: glycan array binding signal (z-score within array); higher = stronger binding
Conditions in all cases: glycan notation: IUPAC condensed, linker removed
[1] = molecular target: Fuc(a1-2)Gal(b1-3)[Fuc(a1-4)]GlcNAc(b1-3)[Fuc(a1-3)[Gal(b1-4)]GlcNAc(b1-6)]Gal(b1-4)Glc
Outline: (§1)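 Glycan array data were curated from 3228 arrays in the Consortium for Functional Glycomics database and kept only where the protein sequence was available. Glycan names were converted to IUPAC-condensed notation, and columns mapping to the same glycan were averaged. The binding signal is a within-array Z-score, averaged across arrays of the same protein sequence at different concentrations or buffers and across linkers. Negative Z-scores can be read as non-binding.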

[2] = molecular target: Fuc(a1-2)Gal(b1-4)GlcNAc(b1-2)[Fuc(a1-2)Gal(b1-4)GlcNAc(b1-4)]Man(a1-3)[Fuc(a1-2)Gal(b1-4)GlcNAc(b1-2)Man(a1-6)]Man(b1-4)GlcNAc(b1-4)GlcNAc
Outline: as §1

[3] = molecular target: Fuc(a1-2)Gal(b1-4)GlcNAc(b1-3)GalNAc
Outline: as §1

[4] = molecular target: Fuc(a1-2)Gal(b1-4)[Fuc(a1-3)]GlcNAc(b1-3)GalNAc
Outline: as §1

[5] = molecular target: Fuc(a1-2)Gal6S(b1-3)GlcNAc
Outline: as §1

[6] = molecular target: Fuc(a1-2)[Gal(a1-3)]Gal(b1-3)GlcNAc(b1-6)GalNAc
Outline: as §1

[7] = molecular target: Fuc(a1-2)[Gal(a1-3)]Gal(b1-4)GlcNAc(b1-3)GalNAc
Outline: as §1

[8] = molecular target: Fuc(a1-2)[GalNAc(a1-3)]Gal(b1-3)GlcNAc(b1-6)GalNAc
Outline: as §1

[9] = molecular target: Fuc(a1-2)[GalNAc(a1-3)]Gal(b1-4)[Fuc(a1-3)]GlcNAc(b1-3)GalNAc
Outline: as §1

Fuc(a1-3)GlcNAc = molecular target: Fuc(a1-3)GlcNAc
Outline: as §1

[10] = molecular target: Fuc(a1-3)[Gal(b1-4)]GlcNAc(b1-3)Gal(b1-4)[Fuc(a1-3)]GlcNAc
Outline: as §1

[11] = molecular target: Fuc(a1-3)[Gal(b1-4)]GlcNAc(b1-6)GalNAc
Outline: as §1

[12] = molecular target: Fuc(a1-3)[Gal(b1-4)]GlcNAc6S
Outline: as §1

[13] = molecular target: Gal(a1-3)Gal(b1-3)GlcNAc(b1-2)Man(a1-3)[Gal(a1-3)Gal(b1-3)GlcNAc(b1-2)Man(a1-6)]Man(b1-4)GlcNAc(b1-4)GlcNAc
Outline: as §1

[14] = molecular target: Gal(a1-3)Gal(b1-4)GlcNAc(b1-3)GalNAc
Outline: as §1

[15] = molecular target: Gal(a1-3)[Gal(a1-4)]Gal(b1-4)GlcNAc
Outline: as §1

Gal(b1-2)Gal = molecular target: Gal(b1-2)Gal
Outline: as §1

Gal(b1-3)Gal = molecular target: Gal(b1-3)Gal
Outline: as §1

Gal(b1-3)Gal(b1-4)GlcNAc = molecular target: Gal(b1-3)Gal(b1-4)GlcNAc
Outline: as §1

Gal(b1-3)GalNAc = molecular target: Gal(b1-3)GalNAc
Outline: as §1

Gal(b1-3)GalNAc(b1-3)Gal = molecular target: Gal(b1-3)GalNAc(b1-3)Gal
Outline: as §1

[16] = molecular target: Gal(b1-3)GalNAc(b1-4)Gal(b1-4)Glc
Outline: as §1

[17] = molecular target: Gal(b1-3)GalNAc(b1-4)[Neu5Ac(a2-3)]Gal(b1-4)Glc
Outline: as §1

[18] = molecular target: Gal(b1-3)[Neu5Ac(a2-6)]GalNAc
Outline: as §1

[19] = molecular target: Gal(b1-4)GlcNAc(b1-2)Man(a1-3)[Man(a1-6)]Man(b1-4)GlcNAc(b1-4)GlcNAc
Outline: as §1

[20] = molecular target: Gal(b1-4)GlcNAc(b1-2)[Gal(b1-4)GlcNAc(b1-6)]Man(a1-6)[GlcNAc(b1-4)][Gal(b1-4)GlcNAc(b1-2)Man(a1-3)]Man(b1-4)GlcNAc(b1-4)GlcNAc
Outline: as §1

[21] = molecular target: Gal(b1-4)GlcNAc(b1-3)Gal(b1-4)GlcNAc(b1-3)Gal(b1-4)GlcNAc(b1-3)Gal(b1-4)GlcNAc(b1-2)Man(a1-3)[Gal(b1-4)GlcNAc(b1-3)Gal(b1-4)GlcNAc(b1-3)Gal(b1-4)GlcNAc(b1-3)Gal(b1-4)GlcNAc(b1-2)Man(a1-6)]Man(b1-4)GlcNAc(b1-4)GlcNAc
Outline: as §1

[22] = molecular target: Gal(b1-4)GlcNAc(b1-3)Gal(b1-4)GlcNAc(b1-3)Gal(b1-4)GlcNAc(b1-3)Gal(b1-4)GlcNAc(b1-3)Gal(b1-4)GlcNAc(b1-2)Man(a1-3)[Gal(b1-4)GlcNAc(b1-3)Gal(b1-4)GlcNAc(b1-3)Gal(b1-4)GlcNAc(b1-3)Gal(b1-4)GlcNAc(b1-3)Gal(b1-4)GlcNAc(b1-2)Man(a1-6)]Man(b1-4)GlcNAc(b1-4)[Fuc(a1-6)]GlcNAc
Outline: as §1

[23] = molecular target: Gal(b1-4)GlcNAc(b1-3)GalNAc
Outline: as §1

Gal3S(b1-4)GlcNAc = molecular target: Gal3S(b1-4)GlcNAc
Outline: as §1

B1: CFEM-SCL (Saccharomyces cerevisiae), O13547 (protein)
chain: MRATTLLSSVVSLALLSKEVLATPPACLLACVAQVGKSSSTCDSLNQVTCYCEHENSAVKKCLDSICPNNDADAAYSAFKSSCSEQNASLGD
B1 was tested, and the “glycan array binding signal (z-score)” value [1] was -0.173, the “glycan array binding signal (z-score)” value [2] was -0.213 and the “glycan array binding signal (z-score)” value [3] was 3.91. The “glycan array binding signal (z-score)” value [4] was 3.09, the “glycan array binding signal (z-score)” value [5] was -0.235 and the “glycan array binding signal (z-score)” value [6] was -0.325. For the same binder, the “glycan array binding signal (z-score)” value [7] was -0.207, the “glycan array binding signal (z-score)” value [8] was -0.289 and the “glycan array binding signal (z-score)” value [9] was 2.67. For the same binder, the “glycan array binding signal (z-score)” value (Fuc(a1-3)GlcNAc) was -0.151, the “glycan array binding signal (z-score)” value [10] was -0.174 and the “glycan array binding signal (z-score)” value [11] was 2.59. The “glycan array binding signal (z-score)” value [12] was -0.014, the “glycan array binding signal (z-score)” value [13] was 0.636 and the “glycan array binding signal (z-score)” value [14] was -0.281. The “glycan array binding signal (z-score)” value [15] was -0.238, the “glycan array binding signal (z-score)” value (Gal(b1-2)Gal) was 0.077 and the “glycan array binding signal (z-score)” value (Gal(b1-3)Gal) was 4.26. For the same binder, the “glycan array binding signal (z-score)” value (Gal(b1-3)Gal(b1-4)GlcNAc) was 2.99, the “glycan array binding signal (z-score)” value (Gal(b1-3)GalNAc) was 3.86 and the “glycan array binding signal (z-score)” value (Gal(b1-3)GalNAc(b1-3)Gal) was 14.5. The “glycan array binding signal (z-score)” value [16] was 11.1, the “glycan array binding signal (z-score)” value [17] was 2.46 and the “glycan array binding signal (z-score)” value [18] was 3.63. For the same binder, the “glycan array binding signal (z-score)” value [19] was -0.238, the “glycan array binding signal (z-score)” value [20] was -0.19 and the “glycan array binding signal (z-score)” value [21] was -0.022. For the same binder, the “glycan array binding signal (z-score)” value [22] was -0.165, the “glycan array binding signal (z-score)” value [23] was -0.111 and the “glycan array binding signal (z-score)” value (Gal3S(b1-4)GlcNAc) was -0.261.
